Data from the supplement of paper PMC3616981.
± gives the standard deviation of the averaged measurements.

Compound: CC(C)c1cccc(C(C)C)c1N1C(=O)c2ccc(O)cc2C1=O
Assay: reporter fold induction vs vehicle; higher = higher reporter activity
Protocol: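 Attagene multiplexed transcription-factor reporter assay (48 cis response elements and 25 trans nuclear-receptor constructs) treated with 5HPP-33 at 8 concentrations (0.091–200 µM). The response is fold induction of reporter activity relative to vehicle control. Cell line and time not stated in the paper; tested in ToxCast Phase II for this study.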

Target | reporter fold induction (0.091 µM) | reporter fold induction (0.274 µM) | reporter fold induction (0.823 µM) | reporter fold induction (2.469 µM) | reporter fold induction (7.407 µM) | reporter fold induction (22.22 µM) | reporter fold induction (66.67 µM) | reporter fold induction (200 µM)
HNF6_CIS | 0.992 | 0.941 | 0.978 | 0.981 | 0.982 | 0.952 | 0.932 | 0.692
FoxA2_CIS | 1.02 | 0.959 | 1.04 | 0.939 | 1.05 | 0.978 | 1.28 | 1.32
LXRa_TRANS | 0.858 | 0.611 | 1 | 0.742 | 0.814 | 0.638 | 0.979 | 0.718
XTT_Cytotoxicity | 97.6 ± 5.6 | 107 ± 18 | 111 ± 0.85 | 108 ± 3.1 | 123 ± 3.8 | 111.2 ± 0.75 | 113.8 ± 0.46 | 106.5 ± 0.33
Sp1_CIS | 1.04 | 1.04 | 1.02 | 0.989 | 1.11 | 1.08 | 1.39 | 2.02
